PubChem BioAssay AID1347426 (Functional Genomics Laboratory (NCATS/FGL), 2020)
Hit rate of the full screen: of about 31,000 sequences, about 1,400 (4.5%) were called active.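 Rule for the calls: active = median seed-adjusted z-score above 1 or below -1; inactive = the rest.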 Only a selection was taken, and actives are over-represented in it overall.

Test: Novel Modifiers of Survival Motor Neuron (SMN) Protein: Gene Identification via Genome-wide siRNA Screen;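 note: luminescence tracks full-length SMN protein made from the SMN2 reporter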
Conditions: HEK293T SMN2-luciferase reporter, siRNA knockdown, 72 h; actives lie on both sides
In short: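 Each of three siRNAs per gene is reverse-transfected (1 pmol) into reporter HEK293T cells whose luciferase output tracks SMN protein level. After 72 h culture, ONE-Glo luminescence is control-normalized, log10-transformed and MAD-standardized; Common Seed Analysis deprioritizes seed-driven hits.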

| Sequence | median seed-adjusted z-score |
| --- | --- |
| CCCUGGCAGCUAGUAGGUUTT against BATF3 | 0.698 (inactive) |
| GCUUAUAGCUGCUACAAUUTT against MTMR1 | -0.0204 (inactive) |
| GUUUCAUCUGGGUUCGCUATT against SF3B3 | -2.53 (active) |
| GGACAUUCAAUUCAAACCATT against SMAD4 | 0.0746 (inactive) |
| CAAGAGAUAUCAUCGAUUATT against ZRANB3 | 0.0516 (inactive) |
| GAUCUGCAUCAAUACUGAATT against FBLN5 | -0.0832 (inactive) |
| GGAUCUUCCUUAUUACUCUTT against UBE4A | -0.285 (inactive) |
| GGAAAUCGUUCAGUAAGAATT against ZNF175 | -0.0194 (inactive) |
| CAACAACCCUUAUCGUAAATT against POLQ | 0.203 (inactive) |
| GGACCCUACCAGAACUACATT against SEMA6D | 0.0624 (inactive) |
| GGGACAUCCGAGAUCCUAATT against LAMB1 | 1.07 (active) |
| GAUUCAUGCAUUGAUCACATT against UBE2Z | 0.0572 (inactive) |
| GAAGUUUACUUAUCUGGGUTT against PRKAB1 | 0.536 (inactive) |
| CAUUUGGUCUAGACAGUUUTT against TDP1 | -0.352 (inactive) |
| GCAACAUGCAGAUAGGUUATT against PHF14 | 0.354 (inactive) |
| GGUAUGAGGUUGACUCAUUTT against IFNAR1 | 0.0327 (inactive) |
| CCACCAAAGUUCACCCUGATT against LMNA | -0.409 (inactive) |
| GGACCAGACAACGAACUGATT against RNF135 | 0.581 (inactive) |
| AGAUCGAGCCGGACAUGAUTT against NACC1 | 1.59 (active) |
| CAAAGAAGCUUUUUCACUATT against CALM2 | 0.127 (inactive) |
| GCUUUGGAGUCACAGGUCATT against EYA3 | -0.0191 (inactive) |
| GCAUCAACUUUGUGCAUGATT against PLTP | 1.09 (active) |
| CCAAACCACUACAACCCUUTT against RPP21 | -1.09 (active) |

| Sequence | median seed-adjusted z-score |
| --- | --- |
| GGGUCUUACUGAUUCCACATT against A4GNT | 0.213 (inactive) |
| GGUUUUUCCGCCAACUAGATT against CAPS | -1.25 (active) |
| GUAAUACGAGGAAAUAGUATT against SNRPG | -3.09 (active) |
| GGUCUAGCCUUACACCUCATT against RAB3GAP2 | 0.0583 (inactive) |
| CAACGGAAGUGCUACUACUTT against FCER2 | -1.75 (active) |
| AACUCGCAGUGGUUCAAUUTT against TXNDC8 | -0.281 (inactive) |
| CACAAUGAGUUAACUGAUATT against LILRB4 | -0.104 (inactive) |
| GUUUACCUCUGGAUACACUTT against SNRPD1 | -2.97 (active) |
| GCUCUGAAUUCAGUGUUUATT against HTR3E | -0.717 (inactive) |
| CAGCUGUAGUUCUAACUAUTT against ZNF23 | -0.106 (inactive) |
| CUCCCAUGAUGGCAUCUUATT against HSPB2 | 0.247 (inactive) |
| CAAUAGCUGAAAUAAUAGATT against KPNA3 | 0.383 (inactive) |
| CAGAGGAGCUACAAAAGUATT against MX1 | -1.49 (active) |
| GGACUUGAGAGAUCUCUUUTT against DAB1 | 0.307 (inactive) |
| CACCCACCUCAGAUUGAUATT against MBTPS2 | -0.324 (inactive) |
| CAAUCUAACUUUUCGGACATT against CLCA2 | 0.669 (inactive) |
| GCUCGAGUGGAAGAACUCATT against GLMN | 0 (inactive) |
| UGGACAUUCUUGCACCCAATT against CHTF18 | 0.371 (inactive) |
| GGACUUACUAAAAGCUAAATT against CRKRS | -1.16 (active) |
| CAUCAUUUCAGACAAGUUUTT against DDO | -0.202 (inactive) |
| GCAAGAGUCGUUCACCAGATT against MGMT | -0.0549 (inactive) |
| GGGUCAAGAUCGAGGAUAATT against MYOM3 | -0.012 (inactive) |
| GGAUGUCACUGUUUCUGGATT against CLIC6 | -0.00828 (inactive) |

| Sequence | median seed-adjusted z-score |
| --- | --- |
| CGUGUGAUCCAGAGACUUATT against KRT1 | -0.362 (inactive) |
| CUCAUGAACUUGCACAACATT against WNT7A | 0.0931 (inactive) |
| CCCUUCGCGUUGUUGCUCATT against DHRS1 | 0 (inactive) |
| CAUUAAAGCAGCUACCAAUTT against PSMC3IP | -0.0482 (inactive) |
| GGCCUUACGGGUGUAGUAATT against ZNF419 | 0.0405 (inactive) |
| AUAUCGCUGUGAUGCAAAATT against PLA2G12B | -0.162 (inactive) |
| GUACGUCCAUUAUGGAGAATT against GPR82 | -0.83 (inactive) |
| ACUUGAAUCUUAGCAUUCATT against RAD9A | -0.0564 (inactive) |
| GGACCUCCCUUCAACAUCATT against DYSF | -0.23 (inactive) |
| GGAGAAAUCAGCUACAGGATT against SRD5A2 | 0.185 (inactive) |
| GGUUCGUGAAGUUCGUAAATT against UTP3 | -1.08 (active) |
| AGUGGGUGCUGAACCAUGATT against FES | 0.402 (inactive) |
| GGAUAUAGCUGGUGACCCATT against PCDH7 | 0.192 (inactive) |
| CCUCCGGAACAAGAACUAATT against ZNF397 | -0.107 (inactive) |
| CCACCUUCAAUAUCGAGUUTT against DRD3 | 0.0447 (inactive) |
| CAGUUACUCUGGGAGUAUATT against PRPF3 | -0.289 (inactive) |
| GGCAGGAAGUCAAACCUAUTT against KLK2 | 0.0716 (inactive) |
| CCGGUCAACUGUUACGUAUTT against GJA5 | 0.707 (inactive) |
| CCAAUGCCCAGAUUAUGUATT against CELSR2 | -0.493 (inactive) |
| CAAUGUUUACUACAAUGAATT against TUBB2B | 0.935 (inactive) |
| CUACUGGACUGAUCAAGCUTT against CTCFL | -0.362 (inactive) |
| CAAAAUGCAUUAGCUGAAATT against VIP | 1.52 (active) |
| GGAACUACGUCCACACCCATT against GHRHR | 0 (inactive) |
